# NOMO-1 viab: STK33 inhibitor candidate reducing NOMO-1 cell viability; NOMO-1 AML viability, CellTiter-Glo luminescence, 72 h; inhibition, % (test concentration not listed); hit rate 7.5% among 37,000; AID 2330; in the data active = inhibition above about 80%
# PD-1 reversal: activators reversing PD-1 mediated T-cell inhibition. 29,000 tested, under 10 active. primary human CD4 T cells, PD-L1 beads, CellTiter-Glo 96 h. activation, % (concentration not given with the values); call rule not given here;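 also: 0% = median vehicle wells and 100% = positive control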
# Shh pathway inh: blocks Sonic Hedgehog signaling; inhibition, % (concentration not given with the values); hit rate 2.1% among 22,000; Shh-LIGHT2 Gli-luciferase reporter, 30 h;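 active = mean inhibition across valid replicates above about 65%, limit read from the data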;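 also: pathway switched on by Shh-conditioned medium diluted 1 in 25 in low serum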
# MITF inhib: blocks MITF activity; TRPM1 promoter luciferase, luminescence, 24 h; hit rate 0.28% among 37,000; inhibition, % (no concentration beside the values); in the data active = inhibition above about 85%;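 also: human melanocyte line stably carrying TRPM1 promoter luciferase reporter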
# Numbers without * were called inactive; nt = not tested or not shown. Shown are actives, neighbours in structure and some others; about 7.8% of the full set was active somewhere.
SMILES,NOMO-1 viab,PD-1 reversal,Shh pathway inh,MITF inhib
Cc1ccnc(NC(c2ccccc2[N+](=O)[O-])c2ccc3ccc(C)nc3c2O)c1 (configuration not stated),124.1*,-15.0,nt,56.7
COC[C@H]1OC(=O)c2coc3c2[C@@]1(C)C1=C(C3=O)[C@@H]2CCC(=O)[C@@]2(C)C[C@H]1OC(C)=O,89.8*,-21.6,-11.6,39.4
CC(=O)NC1C(OC2OC(CC(O)C3OC(n4ccc(=O)[nH]c4=O)C(O)C3O)C(O)C(O)C2NC(=O)/C=C/CCCCCCCCCC(C)C)OC(CO)C(O)C1O (configuration not stated),108.1*,-3.9,107.9*,60.2
CCCN1CCc2cccc3c2[C@H]1Cc1ccc(O)c(O)c1-3,113.1*,nt,24.6,-0.5
CC1OC(O[C@H]2C[C@@H](O)[C@]3(CO)[C@H]4[C@H](O)C[C@]5(C)[C@@H](C6=CC(=O)OC6)CC[C@]5(O)[C@@H]4CC[C@]3(O)C2)C(O)C(O)C1O (some centres not stated),98.1*,-51.5,-24.9,5.6
COC(=O)c1c(C)n(CCCOC(C)C)c2c1cc(O)c1ccccc12,3.9,-2.5,nt,13.4
CC(C)N(C(=O)CCl)c1ccccc1,110.7*,nt,70.5*,13.8
C[C@H]1CC[C@@H]2[C@@H](C)[C@H]3[C@H](C[C@H]4[C@@H]5CC=C6CC(O[C@@H]7O[C@H](CO)[C@@H](O)[C@H](O[C@@H]8O[C@H](CO)[C@@H](O)[C@H](O)[C@H]8O)[C@@H]7O[C@@H]7O[C@@H](C)[C@H](O)[C@@H](O)[C@H]7O)CC[C@]6(C)[C@H]5CC[C@]34C)N2C1 (some centres not stated),109.9*,-4.7,25.2,51.9
Cc1cc(C(F)F)n2nc(C(=O)Nc3ccc4c(C(F)(F)F)cc(=O)oc4c3)nc2n1,13.0,-0.9,nt,-17.3
C[C@@H]1O[C@@H](O[C@H]2C[C@@H](O)[C@]3(CO)C4C(CC[C@]3(O)C2)[C@@]2(O)CC[C@H](C3=CC(=O)OC3)[C@@]2(C)C[C@H]4O)[C@H](O)[C@H](O)[C@H]1O (some centres not stated),106.9*,nt,-15.9,6.8
C[C@@H]1CCC/C=C/[C@H]2C[C@@H](O)C[C@@H]2[C@@H](O)/C=C\C(=O)O1,108.3*,-6.1,101.2*,87.2*
CC[C@@H](C)C(=O)O[C@H]1[C@H](O)[C@H]2[C@@H](CN3C[C@@H](C)CC[C@H]3[C@@]2(C)O)C2C[C@]34O[C@@]5(O)[C@@H](OC(=O)[C@](C)(O)CC)CC[C@@]3(C)[C@@H]5[C@@H](OC(C)=O)[C@@H](OC(C)=O)[C@H]4[C@@]21O (some centres not stated),14.9,1.9,8.8,3.8
Cc1ccc(-n2c(CNCc3cccnc3)nc3ccccc3c2=O)cc1,14.1,2.0,nt,-15.6
C=CC/C=C\C/C=C\CCCCCCCc1cc(O)cc(O)c1,109.2*,1.4,28.1,5.8
CC1(C)C(C(=O)Nc2ccccc2C#N)C1(C)C,17.5,0.2,-37.2,6.1
COC(=O)[C@@]12C(=O)C(C)C(=O)[C@]1(C)C(C)=C[C@H]1[C@]3(C=O)CC[C@H](OC(C)=O)C(C)(C)[C@H]3CC[C@@]12C (some centres not stated),nt,nt,25.4,nt
Cc1cc(Br)c(NC(=O)C2C(C)(C)C2(C)C)c(Br)c1,89.1*,-5.2,64.6*,11.3
C=C(C)[C@@H]1[C@H]2OC(=O)[C@@H]1[C@]1(O)C[C@H]3O[C@]34C(=O)O[C@H]2[C@]14C,19.8,nt,-52.0,-3.6
CC1(C)CC(=O)C2=C(C1)OC(N)=C(C(=O)OC(C)(C)C)C21C(=O)Nc2ccccc21 (configuration not stated),15.2,0.9,-32.2,3.9
C[C@H]1CC[C@@H]2[C@@H](C)[C@H]3[C@H](C[C@H]4[C@@H]5CC=C6C[C@@H](O[C@@H]7O[C@H](CO)[C@H](O)[C@H](O[C@@H]8O[C@H](CO)[C@@H](O)[C@H](O)[C@H]8O)[C@H]7O[C@@H]7O[C@@H](C)[C@H](O)[C@@H](O)[C@H]7O)CC[C@]6(C)[C@H]5CC[C@]34C)N2C1,31.9,-0.2,2.1,8.0
C[C@@]12C[C@@H](c3ccoc3)OC(=O)C1CC[C@]1(C)[C@H]2[C@H]2C=C[C@]1(O)C(=O)O2 (some centres not stated),2.6,1.9,-15.9,-14.3
CN1C[C@H](CNC(=O)OCc2ccccc2)C[C@@H]2c3cccc4c3c(cn4C)C[C@H]21,103.9*,nt,50.0,14.9
C[C@H]1O[C@@H](O[C@H]2C[C@@H](O)[C@]3(CO)C4C(CC[C@]3(O)C2)[C@@]2(O)CC[C@H](C3=CC(=O)OC3)[C@@]2(C)C[C@H]4O)[C@@H](O)[C@@H](O)[C@H]1O (some centres not stated),121.0*,-28.6,-21.7,30.6
Oc1cccc2cccnc12,111.0*,nt,-37.4,17.6
Oc1ccc2c3c1OC1[C@@H](O)CC[C@@]4(O)[C@@H](C2)N(CC2CCC2)CC[C@]314 (some centres not stated),3.3,nt,-0.9,-0.5

# Assay outcomes from PubChem.
